Rows were chosen to be rich in hits. Some 8.3% of all compounds tested hit in one or more screens of this group.
Giardia kill – Giardia lamblia killing. Giardia lamblia trophozoite viability. activity change, % at 7.66 µM, hits read low. hit rate 0.15% among 340,000; in the data active means activity change below about -80%; inconclusive means between about -30% and that limit;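 further: parasites exposed to compound for two days anaerobically before the ATP read; on the % scale 0 is the no-effect control and ±100 the full control effect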
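Luminescence from cellular ATP indicates surviving trophozoites (100 cells/well) following 48 hrs anaerobic compound treatment at 37 deg C; signal develops 15-30 min at room temperature.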
MCF10A rereplic – induces DNA re-replication in MCF 10a normal breast cells. MCF 10A DNA re-replication, Hoechst nuclear intensity, 48 h. Potency, µM (doses to about 46.1 µM), for the others: at the top dose activity, positive = re-replication, usual class: activators. hit rate 2.9% among 350,000; further: potency means the concentration at half of the fitted maximal effect; % of control where 0% means no effect; nearly all actives have a fitted effect of over 50% in size
Chronic BCR inh – chronic active BCR signaling inhibition. hit rate 0.05% among 340,000. ABC-DLBCL IkBa-CBG/CBR reporter, luminescence ratio, 4 h. Potency, µM (highest dose often 46.1 µM), inactives show top-dose activity change, negative = inhibition, most hits filed as inhibitors; active means well fitted inhibition curve with a large enough effect in the signal ratio, with a control signal flat, not every such curve was filed as active; inconclusive means small, poorly fitted or top-dose-only effect, or effect the other way, or a change in a side signal; the % refers to the signal ratio;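 further: potency means the concentration at half of the fitted maximal effect; plate controls were basal doxycycline-induced cells for no effect and cells given 10 µM MG132 for full effect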
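TMD8 human ABC-DLBCL cells with doxycycline-inducible IκBα–green luciferase fusion and unfused red luciferase, in 0.5% FBS medium; compounds up to 46 uM, 4 h at 37C. Green/red luminescence ratio, filter-overlap corrected, fitted to concentration-response curves.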
RORg inh – inhibitors of mouse ROR gamma transcriptional activity. AID 2551. P51450. Potency, µM (doses to about 53.6 µM), inactives show at the highest dose activity change, negative = inhibition, usual class: inhibitors. Drosophila S2 Gal4-RORgamma UAS-luciferase reporter, 20 h. hit rate 5.4% among 310,000; further: potency means the concentration at half of the fitted maximal effect; on the % scale 0 is the no-effect control and ±100 the full control effect; nearly all actives have a fitted effect of over 60% in size
Target sequence (P51450 whole entry, looked up, the tested form may be a part): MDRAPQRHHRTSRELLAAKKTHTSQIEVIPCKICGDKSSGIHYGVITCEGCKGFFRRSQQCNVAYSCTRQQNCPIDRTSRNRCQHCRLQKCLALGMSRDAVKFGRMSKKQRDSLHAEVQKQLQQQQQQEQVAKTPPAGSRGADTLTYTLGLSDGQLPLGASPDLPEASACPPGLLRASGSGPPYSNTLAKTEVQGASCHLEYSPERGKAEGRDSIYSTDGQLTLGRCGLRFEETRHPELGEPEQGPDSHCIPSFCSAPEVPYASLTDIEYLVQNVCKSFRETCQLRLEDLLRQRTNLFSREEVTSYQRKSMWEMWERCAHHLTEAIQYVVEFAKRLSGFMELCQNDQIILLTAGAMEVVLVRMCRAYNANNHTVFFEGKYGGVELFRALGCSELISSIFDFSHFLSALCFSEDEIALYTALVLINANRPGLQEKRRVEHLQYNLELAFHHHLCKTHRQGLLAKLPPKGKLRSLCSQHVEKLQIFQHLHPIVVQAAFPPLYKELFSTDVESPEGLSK
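Drosophila S2 cells stably expressing Gal4-DBD/mouse RORγ fusion under metallothionein promoter plus UAS-luciferase; compound 1 h, then 700 uM CuSO4 induction for 20 h at ambient temperature; inhibition read as reduced luminescence.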
SW480 rerep – induces DNA re-replication in SW480 colon adenocarcinoma cells | SW480 DNA re-replication, Hoechst DNA content imaging, 48 h | Potency, µM (highest dose often 46.1 µM), for inactives: at the top dose re-replication activation, hits mostly activators | hit rate 1.8% among 340,000; further: potency means the concentration at half of the fitted maximal effect; % of control where 0% means no effect; nearly all actives have a fitted effect of over 55% in size
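Per well, 250 cells were exposed to pinned compound for 48 hr. Nuclear DNA was visualised with Hoechst (40 min, 37 C) and total object intensity recorded by fluorescence scanning.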
Gal4-VP16 FLuc – Gal4-VP16 reporter inhibition counter-screen; Potency, µM (titrated, usually from 53.6 µM), for inactives: at the highest dose activity, negative = inhibition, usual class: inhibitors; AID 2546; hit rate 3.5% among 310,000; Drosophila S2 Gal4-VP16 UAS-luciferase, luminescence, 20 h;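 further: Gal4-VP16 expression switched on by copper sulfate through the metallothionein promoter; potency means the concentration at half of the fitted maximal effect; on the % scale 0 is the no-effect control and ±100 the full control effect; nearly all actives have a fitted effect of over 50% in size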
* hit, by the source's call; ? = inconclusive; / = no result shown; [ ] = remark or other dose. Unless noted, the call rests on the fitted dose curve; in most records, active means well fitted curve in the direction sought with a large enough effect; inconclusive means small, poorly fitted or top-dose-only effect, or another doubt; inactive means no such curve, though single readings can be large; an effect the other way counts as inactive or inconclusive.

SMILES	Giardia kill	MCF10A rereplic	Chronic BCR inh	RORg inh	SW480 rerep	Gal4-VP16 FLuc
CCc1cc(C(=O)NNC(=S)NCc2ccccc2)cs1	4	2%	?	14µM*	-9%	-16%
CC1CCCCC1NC(=O)c1ccncc1 (centres undefined)	-7	3%	2%	?	18µM*	0%
Cc1ccc(C)c(OCc2cc(C(=O)N3CC[C@H](O)C3)no2)c1	-19	6%	3%	20%	-3%	-4%
COC(=O)c1sc(NC(=S)NC(=O)c2ccccc2)nc1C	-12	2%	0%	?	-9%	?
S=C(c1cn(CCOc2cccc3ccccc23)c2ccccc12)N1CCCC1	-10	?	-3%	11µM*	?	?
COc1ccc(CN(C)CC(=O)Nc2sc3c(c2C#N)CCC3)cc1OC	-18	?	1%	?	12µM*	-19%
COc1ccc(-c2noc(CCCC(=O)NC3CCCC3)n2)cc1	-23	-20%	8%	4.5µM*	-9%	14µM*
CC(C)(C)NC(=S)NNC(=O)c1cccc(Br)c1	-16	-2%	?	4.5µM*	2%	?
CCN(CC(=O)Nc1ccccc1OC)C(=O)COc1ccc(C#N)cc1	12	4%	/	/	-93%	/
CC(=O)NC(Cc1cccc(F)c1)C(=O)NC1CCN(C(=O)Nc2ccccc2)CC1 (centres undefined)	-1	0%	7%	-5%	-1%	1%
Cc1ccc(/C=C/S(=O)(=O)NCC(=O)OCC(=O)NCc2ccccc2)cc1	16	-2%	-3%	3%	9%	-15%
Clc1cccc(Cl)c1C1Nc2cccc3cccc(c23)N1	43	18µM*	?	0.71µM*	?	4µM*
O=C(O)C1C2C=CC(C2)C1C(=O)NCc1ccccc1F (centres undefined)	2	-1%	4%	12%	0%	-3%
Cc1ccc(Nc2nc(Nc3ccc(Cl)cc3)nc(N3CCOCC3)n2)cc1	0	/	/	/	/	/
CCOC(=O)c1sc(/N=C/c2c(O)ccc3ccccc23)cc1C	4	15µM*	-16%	?	-10%	4%
COc1ccc(-n2nc(C(=O)NCC(=O)Nc3cccc(Cl)c3)c3ccccc3c2=O)cc1OC	-1	21%	-4%	?	12%	11µM*
CCOc1cc(S(=O)(=O)N2CCCC2)ccc1Cl	-1	1µM*	-9%	0%	0.73µM*	-3%
Cc1ccc(C(=O)COC(=O)c2cn3ccccc3n2)cc1	-18	0.58µM*	-1%	-1%	15%	-3%
COc1ccc(Nc2nnc(SCc3cc(=O)n4ccsc4n3)s2)cc1	-9	13%	-1%	32%	7%	4%
O=C(NC(=S)Nc1cc(C(F)(F)F)ccc1N1CCOCC1)c1ccco1	3	2%	-12%	1.4µM*	-2%	11µM*
O=S(=O)([O-])CCC[n+]1c(SCCCS(=O)(=O)O)sc2ccc(Cl)cc21	15	2%	1%	4%[10 µM]	-3%	-3%
CCN(CC)CCN1c2ccccc2Sc2ccc3ccccc3c21	-28	?	?	17%	18µM*	-11%
Nc1nc2sc3c(c2cc1C(=O)NCC(=O)O)CCCC3	?	-8%	-11%	10µM*	-1%	?
CCOc1cc(CNCc2ccccc2)ccc1OCc1ccc(Cl)cc1	23	?	?	?	15µM*	-27%
CCOc1ccccc1OCCC(=O)OCC(=O)Nc1c(C)cc(C)cc1C	-14	5%	-1%	/	-5%	/
SMILES	Giardia kill	MCF10A rereplic	Chronic BCR inh	RORg inh	SW480 rerep	Gal4-VP16 FLuc
C=CCC1(O)C(=O)N2C(=C1C(=O)OCC)c1ccc3ccccc3c1CC2(C)C (centres undefined)	0	5%	1%	-19%	-20%	-12%
CCOc1ccccc1NC(=O)c1ccccc1NC(=O)c1ccco1	-12	29%	1%	23%	?	-9%
O=S(=O)(NC1CCCCC1Oc1ccccc1)c1ccccc1 (centres undefined)	-21	-5%	0%	21%	/	7%
Cc1ccc2cc(/C=C/C(=O)c3ccco3)c(Cl)nc2c1	-13	8.2µM*	0%	?	?	?
CCCCN1CNC(=S)N(Cc2ccccc2)C1	2	2%	-2%	4µM*	?	5.6µM*
COc1cc(SC)ccc1C(=O)Nc1ccc2c(c1)OCCO2	-16	?	?	11µM*	24%	?
CCc1ccc(/C=N/NC(=O)c2ccccn2)cc1	-5	-6%	?	10µM*	-1%	?
C/C(=N\NC(=O)c1ccc(N)cc1)C1CC1	-6	7%	?	-4%	-3%	3%
O=C(Cn1cnc2c(nnn2Cc2ccccc2F)c1=O)N1CCN(c2ccccc2)CC1	2	-2%	?	?	-8%	3%
Cc1ccccc1-c1nc(Nc2ccncc2)c2ccccc2n1	/	/	/	7.1µM*	/	-20%
Cn1c(Cc2c[nH]c3ccccc23)n[nH]c1=S	3	5%	4%	-19%	-1%	6%
Cc1ccc(/C=N/n2c(COc3ccccc3)n[nH]c2=S)s1	-3	6%	0%	-6%	-20%	-2%
O=C(OCC(=O)N1CCOCC1)c1ccc(Cl)c(S(=O)(=O)N2CCc3ccccc32)c1	9	8%	-13%	/	-9%	/
COc1ccc(OC)c(NC(=O)CSc2nncc3ccc(OC)c(OC)c23)c1	-12	?	-13%	2%	-4%[9.22 µM]	?
CC(=O)Nc1cc(C)nn1-c1nc(C)cc(C)n1	4	0%	9%	?	0%	0%
CN(C)CCN1CC(O)=C(c2nc3ccccc3s2)C1=N	-5	18µM*	?	-16%	3%	6%
CC(=O)NCCc1nc2ccccc2n1Cc1ccc(Cl)cc1	42	4%	-2%	22%	-4%	1%
COc1ccccc1OCCNC(=O)C1CCCCC1	-10	3%	3%	1%	?	-15%[10 µM]
CC(=O)Nc1ccc(N=c2cc([N+](=O)[O-])cc(Cl)n2O)cc1	-1	?	?	?	23µM*	?
N#CC1=C(N)Oc2ccc3ccccc3c2C1c1cccnc1 (centres undefined)	-5	1.6µM*	-13%	-19%	4.6µM*	-10%

High-throughput results (PubChem BioAssay)
